# A selection: hits, their analogues and other compounds. The true share with any hit is near 2.8%.
# PI4K2A block – blocks human PI4K2A kinase activity; AID 1346378; 420,000 tested, 0.13% active; purified PI4K2A, ADP-Glo luminescence, 1 h; hits give low values; activity change, negative = inhibition, % at 76.9 µM; Q9BTU6; in the data active means activity change below about -50%; inconclusive means mostly about -30% to -49%;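 further: -100% = wells without enzyme as full effect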
#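 PI4K2A activity was measured by ADP-Glo luminescence: enzyme (4 ug/mL stock) and phosphatidylinositol (1.2 mM stock) in Tris pH 7.5/MgCl2/EGTA/Triton X-100 buffer were reacted with ATP (300 microM stock) for one hour at ambient temperature.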
# DRD3 agonist – D3 dopamine receptor (human) agonism | P35462 | D3R DiscoveRx beta-arrestin cells, luminescence, 90 min | max activation, % | 410,000 tested, 0.58% active | AID 652048; in the data active means max activation above about 30%; further: 0% is about no effect
# Target sequence (P35462 whole entry, looked up): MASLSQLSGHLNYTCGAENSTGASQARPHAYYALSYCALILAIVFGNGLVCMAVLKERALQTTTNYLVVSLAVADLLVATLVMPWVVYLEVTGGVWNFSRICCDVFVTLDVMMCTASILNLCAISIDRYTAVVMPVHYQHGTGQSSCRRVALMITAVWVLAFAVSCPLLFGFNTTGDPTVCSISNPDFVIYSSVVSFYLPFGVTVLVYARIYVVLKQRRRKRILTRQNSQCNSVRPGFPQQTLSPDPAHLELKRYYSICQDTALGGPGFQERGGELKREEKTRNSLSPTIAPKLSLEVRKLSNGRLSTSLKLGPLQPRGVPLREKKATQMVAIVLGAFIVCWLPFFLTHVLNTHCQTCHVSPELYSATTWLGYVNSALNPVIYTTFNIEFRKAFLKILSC
#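 Agonist mode: compounds and dopamine controls were applied to plated cells for 90 min at 37 degrees C after an overnight attachment at 1500 cells/well. Luminescent read-out followed 30 - 60 minutes at room temperature with DiscoveRx detection reagent.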
# Akt phos inh – Akt phosphorylation inhibition; AID 651550; 360,000 tested, 0.32% active; Neuro2A IGF-stimulated pAkt S473 HTRF, 20 min; hits give low values; activity change, % for hits at 50 µM; in the data active means activity change below about -80%; inconclusive means mostly about -51% to -80%; further: on the % scale 0 is the no-effect control and ±100 the full control effect
#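 Single-point screen (50 µM final compound) in Neuro2A cells stimulated 20 min with 6 nM IGF at 37 deg C. After lysis, Ser473-phosphorylated Akt read by HTRF (ex 330 nm, em 615/665 nm) as the 665/615 ratio.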
# RGS4 inhibitor – blocks human RGS4-accelerated GTP hydrolysis; P49798; Transcreener GDP fluorescence polarization, RGS4-accelerated GTP hydrolysis; Potency, µM (top dose mostly 114 µM), inactives show top-dose activity change, negative = inhibition, actives largely listed as inhibitors; 390,000 tested, 0.039% active; AID 504845; active means well fitted inhibition curve with a large enough effect; inconclusive means small, poorly fitted or top-dose-only effect; inactive means no such curve, though single readings can be large or run the other way; further: potency means the concentration at half of the fitted maximal effect; on the % scale 0 is the no-effect control and ±100 the full control effect; nearly all actives have a fitted effect of over 75% in size
# Target sequence (P49798 whole entry, looked up): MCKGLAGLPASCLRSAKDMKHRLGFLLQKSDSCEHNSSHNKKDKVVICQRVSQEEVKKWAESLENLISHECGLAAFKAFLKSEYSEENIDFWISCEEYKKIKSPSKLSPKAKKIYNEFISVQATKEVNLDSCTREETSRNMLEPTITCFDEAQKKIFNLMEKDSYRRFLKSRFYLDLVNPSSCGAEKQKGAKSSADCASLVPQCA
#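 MLSMR compounds (23 nl, pin-transferred) preincubated 10 min at room temperature with a 500nM (2x) first reagent, then RGS4 at 900nM (2x) plus Transcreener GDP mix added; fluorescence polarization (620/688 nm) read before and after 90 min at 30 °C.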
# DRD3 antagonist – blocks the human D3 dopamine receptor | 360,000 tested, 2.5% active | max response, negative = inhibition, % | AID 652054 | D3R cells, DiscoveRx beta-arrestin luminescence, antagonist mode; hits give low values; in the data active means max response below about -50%; inconclusive means no clear call, values can overlap the other calls; further: on the % scale 0 is the no-effect control and ±100 the full control effect
#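 Cells expressing the human receptor were seeded at 1500 cells/well, incubated overnight at 37 degrees C in 5% CO2, then exposed to library compounds with dopamine controls for 90 minutes at 37 degrees C before luminescent detection.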
# LDHA inh – LDHA (human) enzyme inhibition | purified LDHA, NADH/diaphorase-resazurin fluorescence; hits give low values | activity change, % (values are at about 110 or 230 µM) | 480,000 tested, 0.15% active; in the data active means activity change below about -30%; inconclusive means mostly about -25% to -30%;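 further: plate controls were DMSO wells for no effect and wells without enzyme for full effect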
#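 Resorufin fluorescence (ex540/em590), read at 0 and 20 min after diaphorase/resazurin addition, reports the NADH left after a 5 min room-temperature reaction of 2 nM human LDH5 with 0.06 mM NADH and 0.2 mM pyruvate.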
# * marks the source's active call; other numbers are inactive results; i = inactive; ? = inconclusive; . = no result shown; ! = a repeat was not active; [ ] = another dose, or the depositor's remark.
SMILES,PI4K2A block,DRD3 agonist,Akt phos inh,RGS4 inhibitor,DRD3 antagonist,LDHA inh
CC(=O)N(C)C[C@@H]1Oc2ncc(Br)cc2C(=O)N([C@H](C)CO)C[C@@H]1C,-8,1,i,.,10,-34*
C=C1C(=O)[C@]23C[C@H]1CC[C@H]2[C@]1(C)[C@@H](OC(C)=O)CC[C@@](C)(C(=O)OC)[C@H]1C[C@@H]3OC(C)=O,-1,-6,i,.,-107*,0
c1ccc(COc2ncnc3c2ncn3CCCN2CCN(Cc3cccc4ccccc34)CC2)cc1,0,-5,i,.,-67*,-1
COc1ccc(-c2nsc(SCC(=O)Nc3cc(C)on3)n2)cc1,-8,-3,-81%*,?,-1,-2
CCOc1ccc(NC(=O)CN(C)C(=O)c2ccc(N3CCCC3)c([N+](=O)[O-])c2)cc1OCC,3,-6,i,4%,-60*,0
O=C(OCC(O)CO)c1ccccc1Nc1ccnc2cc(Cl)ccc12 (configuration not stated),-20,46*!,i,4%,49,-7
C=CCc1ccc(OCCCCN2CC(C)OC(C)C2)c(OC)c1 (configuration not stated),9,-6,i,3%,-69*,-14
O=C(c1ccco1)N(Cc1ccc(Cl)cc1)C1CCS(=O)(=O)C1 (configuration not stated),-2,38*,.,42%,-4,-6
CC(C)(C)CC(=O)N1CCN(C2CCCCC2)CC1,.,.,.,.,.,-9
CC1CCCN(CCOc2ccc(Br)cc2)C1 (configuration not stated),-8,-33,i,0%,-99*,-8
C[C@@H]1CN([C@H](C)CO)C(=O)c2cc(C#CC3CCCCC3)cnc2O[C@H]1CN(C)Cc1cccnc1,4,2,i,.,22,3
COc1cccc(NC(=O)NNC(=O)CCc2ccc(O)c(O)c2)c1,0,67*,i,?,-19,3
CCn1c2ccccc2c2cc(NC(=O)COC(=O)c3cccc(F)c3F)ccc21,-6,.,.,.,.,.
COc1cccc(/C=C2\CCc3ccccc3C2=O)c1,-69*,3,i,-9%,22,-9
N[C@H](Cc1c[nH]c2ccccc12)C(=O)O,-1,-10,.,21µM*,.,.
CCCNC(=O)CN1CCN(Cc2ncc(-c3ccccc3)o2)CC1,.,.,.,.,.,-5
CC(CN(C)Cc1ccccc1)OC(=O)c1ccc2c(c1)OCCO2 (configuration not stated),3,0,i,-26%,-77*,6
OCC1(Cc2ccc(Cl)cc2)CCN(CCCc2ccccc2)CC1,-2,7,i,11%,-65*,-4
COc1ccc(-c2nc(-c3ccc(S(=O)(=O)N4CCCC4)cc3)cs2)cc1OC,.,.,.,.,.,-1
COc1ccc(CNC(=O)COc2cc3c(c4oc(=O)cc(C)c24)CCC(C)(C)O3)cc1,3,36*,i,-13%,24,-6
N#CC(Cc1cccnc1)C(=O)Nc1ccc(Cl)c(Cl)c1 (configuration not stated),.,.,.,.,.,-3
N#Cc1cc([N+](=O)[O-])c(-n2nnc3ccccc32)c([N+](=O)[O-])c1,4,-2,i,-29%,-58*,14
CC(=O)c1cccc([N+](=O)[O-])c1,-4,2,i,24%,-3,-3
COc1ccc(-c2cc(C(=O)Nc3c(C)nn(Cc4ccc(C)cc4)c3C)no2)cc1OC,1,7,.,17%,.,-3
CC(=O)Nc1ccc2oc(-c3ccccc3C)nc2c1,.,.,.,.,.,17
SMILES,PI4K2A block,DRD3 agonist,Akt phos inh,RGS4 inhibitor,DRD3 antagonist,LDHA inh
CN1CCN(CCCNC(=O)C(=O)Nc2ccc3[nH]ccc3c2)CC1,.,.,.,.,.,-14
O=C(NCc1cccnc1)/C(=C/c1ccc(Cl)cc1)NC(=O)c1ccccc1,-5,-6,i,-43%,-15,-8
Cc1coc2c(C)c3oc(=O)c(CCC(=O)N4C[C@H]5C[C@@H](C4)c4cccc(=O)n4C5)c(C)c3cc12,-1,35*,i,0%,3,-3
Cc1ccc(C(=O)NNC(=S)Nc2cccc3ccccc23)s1,-15,-3,i,?,-95*,17
O=C(CCc1ccccc1F)NCc1nc2ccccc2s1,.,.,.,.,.,3
Cc1ccc(NC(=S)NNc2ncc(C(F)(F)F)cc2Cl)c(C)c1,1,-13,i,?,-53*,-4
COC(=O)c1ccccc1NC(=O)CN1CCCCC1,-6,-2,i,-32%,11,-1
Cc1ccc2nc(N/C(N)=N/S(=O)(=O)c3ccccc3)nc(C)c2c1,.,.,.,.,.,1
C(=Nc1ccc(Nc2ccccc2)cc1)c1ccc(OCc2ccccc2)cc1,.,.,.,.,.,-23
COc1ccc(CC(=O)Nc2nnc(SCc3ccccc3)s2)cc1S(=O)(=O)N1CCOCC1,3,-10,-110%*,-7%,17,-3
CC(=O)OC1CCC2(C=O)C3CCC4(C)CC(C5=CC(=O)OC5)CC4(O)C3CCC2(O)C1 (configuration not stated),.,.,.,.,.,-2
C=CCNC(=O)NC(=O)CN(C)Cc1cc(C)on1,.,.,.,.,.,-4
N#Cc1c(NC(=O)CSc2ncnc3ccccc23)sc2c1CCCCC2,.,.,.,.,.,-6
CC(Oc1cc2oc(=O)c3c(c2cc1Cl)CCC3)C(=O)N1C[C@H]2C[C@@H](C1)c1cccc(=O)n1C2 (some centres not stated),-1,-33,i,-18%,-26,3
C[n+]1ccc(/C=C/c2ccc(Br)cc2)cc1,10,0,i,-35%,-14,-32*
O=C(NCCN1CCCC1)c1ccc(Cl)cc1,-3,-11,i,-18%,-98*,1
COc1ccc(/C=N/Nc2cc(C)nc(N3CCOCC3)n2)cc1,4,32*,i,-15%,23,-2
COc1cc(C(=O)NCCc2csc(-c3ccc(Cl)cc3)n2)cc(OC)c1OC,0,41*,.,-4%,.,-1
Nc1c(C(=O)Nc2ccccc2F)sc2nc(Cc3ccccc3)cc(C(F)(F)F)c12,5,12,-109%*,-18%,16,-10

# Bioassay records deposited in PubChem BioAssay by National Center for Advancing Translational Sciences (NCATS).
